Compound activity (PubChem)
An excerpt weighted towards active compounds, which were near 4.2% of everything screened.
Wnt bcat act: activates Wnt/beta-catenin signaling in a reporter cell assay | activator, plate reader | activation, % at 9.35 µM | hit rate 1.2% among 300,000 | AID 743398; in the data active means activation above about 30%, passing the limit was not always enough;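 further: 0% = neutral control wells and 100% = positive control wells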
hcDAF12 agonist: activators of H. contortus DAF-12 nuclear receptor; HEK293 hcDAF-12 lit1-tk-luc reporter, luminescence; 0% DMSO, 100% Δ7-dafachronic acid; activation, % at 6.8 µM; hit rate 1.4% among 370,000; AID 652067;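 active means activation above the mean of all tested compounds plus 3 SD, cut at about 5.5% in these data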;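 further: 100% = response to 3 µM Δ7-dafachronic acid high control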
hgDAF-12 ag: hgDAF-12 agonism, primary luciferase screen | HEK293 GAL4-hgDAF12 UAS-luciferase reporter, agonist luminescence; normalized to butyrate control | activation, % at 6.8 µM | hit rate 1.8% among 370,000;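 active means activation above a cutoff set at the mean of all screened compounds plus 3 SD, cut at about 10% in these data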;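 further: 0% = DMSO wells and 100% = sodium butyrate wells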
ssDAF-12 act: S. stercoralis DAF-12 activation, primary screen; HEK293 ssDAF-12/GRIP1 lit1-tk-luc reporter, luminescence; % of 3 µM dafachronic acid response; activation, % at 6.8 µM; hit rate 1% among 370,000;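 active means activation above the mean over all tested compounds plus 3 SD, cut at about 0.9% in these data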;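 further: 0% = DMSO-only wells and 100% = 3 µM delta7-dafachronic acid wells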
esBAF inh: SWI/SNF esBAF complex inhibition; hit rate 2% among 350,000; mouse ES cells, Bmi1-luciferase knock-in reporter, 24 h; 100% = twice the neutral-well signal; reporter increase, % at 12.5 µM; in the data active means activation above about 40%;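 further: 0% = median of the plate's neutral control wells and 100% = double that signal; a rise in the Bmi1 reporter signal indicates esBAF inhibition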
DAX1 inh: DAX1 (NR0B1) inhibition, primary screen | HEK293T StAR-luciferase reporter, SF-1/DAX-1 repression relief | inhibition, % at 6.8 µM | hit rate 1.1% among 370,000;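 active means inhibition above the mean over all tested compounds plus 3 SD, cut at about 3.6% in these data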;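 further: 0% = DAX-1 cells with DMSO and 100% = cells lacking DAX-1 with DMSO; higher inhibition means more luminescence from relief of DAX-1 repression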
* marks the source's active call; other numbers are inactive results; ? = inconclusive; nt = no result given.

SMILES	Wnt bcat act	hcDAF12 agonist	hgDAF-12 ag	ssDAF-12 act	esBAF inh	DAX1 inh
Cc1cc(OCC(=O)OCC(=O)NC2CCS(=O)(=O)C2)ccc1Cl (stereo unspecified)	0.2	5.9*	1.9	-1.3	-3.1	1.4
O=C(CN1CCCCCC1)N/N=C/c1ccc(Cl)c(Cl)c1	nt	0.3	1.1	-1.1	nt	0.5
C[C@@H]1CCCCO[C@H](CN(C)C(=O)Nc2cccc3ccccc23)[C@H](C)CN([C@H](C)CO)C(=O)c2cc(NS(=O)(=O)c3cn(C)cn3)ccc2O1	nt	nt	nt	nt	-0.9	nt
O=C(NC1CCCCC1)C(C1CC1)n1c(=O)c(-c2ccco2)nc2ccccc21 (stereo unspecified)	-8.6	0.1	-3.3	1.9*	nt	0.0
COC(=O)Cn1c(SCc2ccccc2)nc2ccccc21	nt	-0.3	4.8	-1.0	48.5*	0.6
O=C(/C=C/c1ccc(Br)cc1)N1CCN(c2cccc(C(F)(F)F)c2)CC1	-3.1	6.4*	-2.3	-1.0	nt	1.7
COc1ccc(OCc2cccc(C(=O)Nn3cc([N+](=O)[O-])cn3)c2)cc1	9.1	5.3	11.4*	-0.4	-81.1	2.5
CCCCCNC(=O)C(c1ccc(-c2ccccc2)cc1)n1c(=O)c(-c2cc3ccccc3[nH]2)nc2ccccc21 (stereo unspecified)	-3.2	6.0*	6.0	1.2*	nt	1.7
O=C(Nc1cccc2ccccc12)c1ccc(Br)o1	nt	-0.6	-1.2	-1.3	-14.0	-1.2
CCOC(=O)c1c(C)nc(C)c(C(=O)OCC)c1-c1ccc(OC)cc1	0.7	-0.9	1.7	-1.7	-9.5	-1.6
CC(C)(C)C(=O)O/N=C(\N)c1ccc(Br)cc1	4.0	3.0	-1.6	-0.6	nt	0.2
Cc1ccc(S(=O)(=O)N(C)C[C@@H]2Oc3ccc(N(C)C)cc3C(=O)N([C@H](C)CO)C[C@H]2C)cc1	nt	nt	nt	nt	-5.9	nt
COc1ccccc1N1CCN(C(=O)CCNC(=O)c2ccco2)CC1	11.1	-1.0	1.1	-1.0	19.5	0.9
C[C@@H]1CN([C@H](C)CO)S(=O)(=O)c2ccc(C3=CCCC3)cc2O[C@H]1CN(C)C(=O)c1cnccn1	nt	nt	nt	nt	1.9	nt
O=C(COc1ccc(Cl)cc1Cl)N1CCCN(C(=O)COc2ccc(Cl)cc2Cl)CC1	-4.0	-2.7	-3.0	-2.0	-0.4	-2.2
CCOC(=O)COc1ccc(C(=O)NC2CCCCC2)cc1	5.4	nt	nt	nt	-2.0	nt
O=C(Oc1ccc([N+](=O)[O-])cc1)c1cc(-c2ccccc2)nc2ccccc12	-0.8	-1.7	1.1	-0.9	5.5	-0.5
CCCCC(=O)Nc1cnc(NC(=O)c2cccs2)cc1C	-1.9	3.9	11.7*	0.4	5.4	2.2
Cc1ccc(C(CC(=O)N2CCCCC2)c2ccccc2)c(O)c1C (stereo unspecified)	0.4	1.1	-0.3	1.6*	-8.5	0.3
c1ccc(CN=C2NN=C(c3ccccc3)CS2)cc1	7.9	1.5	8.9	0.5	45.8*	2.5
Cc1ccc(S(=O)(=O)NN=C2CCc3ccccc32)cc1	0.0	3.8	4.6	1.6*	2.2	0.3
COc1ccc(NC(=O)C2CCCN(c3ncccn3)C2)cc1 (stereo unspecified)	9.4	2.4	5.9	-0.3	32.9	1.4
CCCCCCc1ccc(-c2ncc(N)cn2)cc1	nt	2.3	11.3*	-0.6	39.6	2.4
O=C(COc1ccc(Cl)cc1Cl)NC(=O)N1CCCCC1	nt	2.0	12.2*	0.3	59.1*	2.4
CCc1nnc(NC(=O)CSc2nc(-c3ccc(F)cc3)cc(-c3ccccc3)c2C#N)s1	-3.5	-0.1	0.2	-1.4	nt	0.2
SMILES	Wnt bcat act	hcDAF12 agonist	hgDAF-12 ag	ssDAF-12 act	esBAF inh	DAX1 inh
O=C(CC1CC1)Nc1ccc2c(c1)[C@H]1C[C@@H](CC(=O)NC3CCCC3)O[C@@H](CO)[C@H]1O2	nt	nt	nt	nt	1.9	nt
C[C@@H]1CCCCO[C@H](CN(C)S(C)(=O)=O)[C@@H](C)CN([C@@H](C)CO)C(=O)c2cc(NC(=O)Nc3ccc4c(c3)OCO4)ccc2O1	nt	nt	nt	nt	2.3	nt
Cc1noc(C)c1NC(=O)Nc1ccc2c(c1)C(=O)N([C@@H](C)CO)C[C@@H](C)[C@H](CN(C)C(=O)CCCN(C)C)OCCCC[C@@H](C)O2	nt	nt	nt	nt	-0.9	nt
O=C(COc1ccccc1)NCCSc1ccccc1	17.7	1.3	4.3	-0.4	51.7*	0.6
COc1ccc(Nc2nccc3c2nnn3C)cc1	?	4.0	7.0	0.3	2.8	4.2*
CCCC(=O)Nc1ccc2c(c1)C(=O)N(C)[C@@H]1CC[C@@H](CC(=O)NCc3ccccc3F)O[C@@H]1CO2	nt	nt	nt	nt	5.4	nt
CCOC(=O)CSC1=C(C#N)C(c2ccc(Cl)cc2)CC(=O)N1 (stereo unspecified)	0.3	-1.6	1.8	-1.5	16.7	-0.7
COc1cc(OC)cc(C(=O)Nc2nc3ccccc3[nH]2)c1	nt	2.9	8.4	-0.8	nt	0.4
CCCC#Cc1cnc2c(c1)C(=O)N([C@H](C)CO)C[C@H](C)[C@H](CN(C)C(=O)c1cccnc1)O2	nt	nt	nt	nt	8.4	nt
CCOc1ccccc1NC(=O)[C@@H](NC(=O)c1ccccc1F)C(C)C	-2.0	-1.8	-0.8	-1.5	0.3	-0.1
O=C(NCc1ccco1)c1cc2c(s1)CCCCC2	-4.6	4.6	7.9	-0.7	56.8*	1.9
CNCC(O)Cn1c2c(c3ccccc31)CCCC2 (stereo unspecified)	-1.9	-1.7	-0.1	6.8*	nt	0.5
C[C@H]1CCCCO[C@H](CN(C)C(=O)C2CCCCC2)[C@@H](C)CN([C@@H](C)CO)C(=O)c2cc(NC(=O)CCCN(C)C)ccc2O1	nt	nt	nt	nt	-0.7	nt
COc1ccc2cc(C3=CC(=O)CC(C)(C)C3=O)ccc2c1	0.5	1.5	6.2	-0.4	123.9*	1.4
C[C@H]1CN([C@@H](C)CO)C(=O)Cc2cc(NC(=O)Nc3ccc(F)cc3)ccc2O[C@@H]1CN(C)Cc1ccc2c(c1)OCO2	nt	nt	nt	nt	1.0	nt
COc1ccccc1N1CCN(Cc2ccsc2)CC1	nt	0.9	-0.2	1.1*	-5.3	0.8
CCCCn1cnc2cc(NCc3cccc(OC)c3O)ccc21	3.0	1.2	2.4	-1.4	27.4	0.0
CCOc1ccc(N2C(=O)C(Cl)=C(Nc3ccccc3O)C2=O)cc1	nt	5.6*	4.5	0.9	40.8*	-0.5
COc1cc(SC)ccc1C(=O)NC1CCCCC1	10.7	-1.7	3.4	-1.1	54.1*	0.8
CCOc1ccccc1OCCCC(=O)Nc1nc2ccccc2[nH]1	-0.3	2.6	4.3	-0.8	nt	1.1
O=C(/C=C/Nc1ccc([N+](=O)[O-])cc1Br)c1cccc2ccccc12	48.4*	5.3	8.2	-0.6	nt	0.1
O=c1c(O)c(-c2ccc3c(c2)OCO3)oc2ccccc12	nt	-1.2	0.3	-0.8	54.8*	1.1
O=C(c1ccncc1)N1C[C@H]2[C@@H](c3ccccc31)[C@H](CO)N2C(=O)c1ccccc1F	nt	nt	nt	nt	-2.2	nt
